20 compounds from PubChem BioAssay (Tox21) can be followed below.

The structures appear in SMILES notation. Activity calls are given as the source filed them. Entries that show only a call come without a potency. Calls come from the whole dose curve.
Potency is the fitted concentration of half-maximal effect.

Sequence of Acetylcholinesterase (Homo sapiens) (P22303 whole entry, looked up): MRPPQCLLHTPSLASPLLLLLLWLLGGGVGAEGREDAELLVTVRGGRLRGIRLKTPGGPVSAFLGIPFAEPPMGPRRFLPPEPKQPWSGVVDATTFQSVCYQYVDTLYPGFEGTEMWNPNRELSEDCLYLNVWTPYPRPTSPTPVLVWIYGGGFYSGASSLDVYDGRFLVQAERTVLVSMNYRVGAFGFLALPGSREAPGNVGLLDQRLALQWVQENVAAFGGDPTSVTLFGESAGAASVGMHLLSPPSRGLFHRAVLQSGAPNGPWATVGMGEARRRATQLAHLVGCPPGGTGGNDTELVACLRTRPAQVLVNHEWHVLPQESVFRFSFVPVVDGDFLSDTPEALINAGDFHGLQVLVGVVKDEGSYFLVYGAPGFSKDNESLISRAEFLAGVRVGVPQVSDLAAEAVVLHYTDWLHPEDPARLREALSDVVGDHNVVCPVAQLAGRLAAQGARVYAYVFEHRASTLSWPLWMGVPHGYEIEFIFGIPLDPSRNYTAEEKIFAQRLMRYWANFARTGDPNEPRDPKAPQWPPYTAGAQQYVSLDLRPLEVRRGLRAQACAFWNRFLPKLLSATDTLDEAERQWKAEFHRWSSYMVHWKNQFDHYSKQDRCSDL

The target in this assay is Acetylcholinesterase (Homo sapiens) (UniProt P22303). Kind of assay: Acetylcholinesterase (AChE) small molecule antagonists: enzyme-based qHTS assay (AID 1347397). Note: nearly all actives have a fitted effect of over 55% in size. The note with it: Potency: AChE enzyme activity inhibition; series mostly up to 115 µM. The gist of the method:
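Enzyme inhibition was scored from DTNB-detected thiocholine formed by recombinant human AChE acting on acetylthiocholine. The 30 min compound preincubation and 10 min substrate reaction were both run at room temperature, with DMSO as vehicle control.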
In general terms: qHTS replaces the single test concentration by a dilution series.
For `CCOP(=S)(NC(C)C)Oc1ccccc1C(=O)OC(C)C` (stereo not given), the Potency result is “inactive”.

As for `COc1nc(C)nc(NC(=O)NS(=O)(=O)c2ccccc2Cl)n1`, the Potency result was “inactive”.

Consider `CO/N=C(\C(=O)OC)c1ccccc1CO/N=C(\C)c1cccc(C(F)(F)F)c1`, for which the Potency result is “inactive”.

On to `CNC(=O)Oc1cc(C)cc(C(C)C)c1`, for which the Potency is 399 nM (active).

As for `CC(C)=CC1C(C(=O)OC(C#N)c2cccc(Oc3ccccc3)c2)C1(C)C` (stereo not given), the Potency result was “inactive”.

With `Cc1cnc2c(C(=O)O)c(Cl)ccc2c1`, the Potency result was “inactive”.

Take `[O]=[Cr][O][Cr]=[O]`: the Potency result is “inactive”.

`COC(=O)c1ccccc1S(=O)(=O)NC(=O)Nc1nc(C)nc(OC)n1`: the Potency result was “inactive”.

Take `CCNS(=O)(=O)C(F)(F)C(F)(F)C(F)(F)C(F)(F)C(F)(F)C(F)(F)C(F)(F)C(F)(F)F`: the Potency result was “inactive”.

`ClC1(Cl)C2(Cl)C3(Cl)C4(Cl)C(Cl)(Cl)C5(Cl)C3(Cl)C1(Cl)C5(Cl)C24Cl` (stereo not given): the Potency result was “inactive”.

`CN/C(=N\[N+](=O)[O-])NCc1cnc(Cl)s1`: the Potency entry was “inactive”.

In the case of `Oc1cc(Cl)c(Cl)c(Cl)c1Cl`, the Potency result is “inactive”.

For `CCc1cccc(C)c1N(C(=O)CCl)[C@@H](C)COC`, the Potency result was “inactive”.

As for `Oc1ccc(Cl)c(Cl)c1`, the Potency entry is “inactive”.

Regarding `CC(C)c1c(CN(C)C(C)Cc2ccccc2)n(C)n(-c2ccccc2)c1=O` (stereo not given), the Potency entry was “inactive”.

As for `CN1C2CCC(C)(C)C1CC(OC(=O)C(O)(c1cccs1)c1cccs1)C2` (stereo not given), the Potency entry was “inactive”.

Turning to `CCC(C)Br` (stereo not given), the Potency entry is “inactive”.

Turning to `COc1cnc(OC)n2nc(NS(=O)(=O)c3c(OCC(F)F)cccc3C(F)(F)F)nc12`, the Potency result is “inactive”.

On to `CNC(=O)CSP(=O)(OC)OC`, for which the Potency result was “inactive”.

Take `CC(=O)C(Cl)C(=O)N(C)C` (stereo not given): the Potency entry was “inactive”.
